Where “and” joins values, the source holds several entries; their conditions need not be identical. Identical values can stand only once. Records with an inconclusive call do not appear. Calls of active or inactive are those of the source. Calls come from the whole dose curve; as a rule, active = well fitted curve in the direction sought with a large enough effect; inconclusive = small, poorly fitted or top-dose-only effect, or another doubt; inactive = no such curve, though single readings can be large; an effect the other way counts as inactive or inconclusive.
Key:
[1] = qHTS of pediatric cancer cell lines to identify multiple opportunities for drug repurposing: Primary screen for BT-12 cells (AID 1347101); note: nearly all actives have a fitted effect of over 25% in size
Summary of the method: (§1)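 Cells (500-1,000/well) rested 5 h, then received compounds for 48 h; metabolically active cells were measured by CellTiter-Glo luminescence. Final concentrations spanned up to 46 µM (MIPE, 11-point) or 0.59 nM-46 µM (NPC, 8-point) in primary screens, 11-point in follow-ups.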

[2] = qHTS of pediatric cancer cell lines to identify multiple opportunities for drug repurposing: Primary screen for Rh18 cells (AID 1347102); note: nearly all actives have a fitted effect of over 65% in size
Summary of the method: as §1

[3] = qHTS of pediatric cancer cell lines to identify multiple opportunities for drug repurposing: Primary screen for OHS-50 cells (AID 1347103); note: nearly all actives have a fitted effect of over 40% in size
Summary of the method: as §1

[4] = qHTS of pediatric cancer cell lines to identify multiple opportunities for drug repurposing: Primary screen for RD cells (AID 1347104); note: nearly all actives have a fitted effect of over 55% in size
Summary of the method: (§2)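 Plated cells (500-1,000 per well, growth media) were allowed to settle for 5 hours, treated with compound dilutions for 48 hours, then lysed with CellTiter-Glo for 15 min at room temperature before luminescence reading.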

[5] = qHTS of pediatric cancer cell lines to identify multiple opportunities for drug repurposing: Primary screen for MG 63 (6-TG R) cells (AID 1347105); note: nearly all actives have a fitted effect of over 50% in size
Summary of the method: as §2

[6] = qHTS of pediatric cancer cell lines to identify multiple opportunities for drug repurposing: Primary screen for control Hh wild type fibroblast cells (AID 1347106); note: nearly all actives have a fitted effect of over 55% in size
Summary of the method: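 Viability after 48 h compound treatment at 37C, 500-1,000 cells/well, read as ATP luminescence with CellTiter-Glo. Primary screens used 11-point (MIPE, 0.78 nM-46 µM) or 8-point (NPC, 0.59 nM-46 µM) final concentrations; follow-up screens used 11-point dilutions.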

[7] = qHTS of pediatric cancer cell lines to identify multiple opportunities for drug repurposing: Primary screen for Rh30 cells (AID 1347107); note: nearly all actives have a fitted effect of over 75% in size
Summary of the method: as §1

[8] = qHTS of pediatric cancer cell lines to identify multiple opportunities for drug repurposing: Primary screen for Rh41 cells (AID 1347108); note: nearly all actives have a fitted effect of over 70% in size
Summary of the method: as §2

[9] = qHTS of pediatric cancer cell lines to identify multiple opportunities for drug repurposing: Confirmatory screen for NB1643 cells (AID 1347109); note: nearly all actives have a fitted effect of over 45% in size
Summary of the method: as §1

[10] = qHTS of pediatric cancer cell lines to identify multiple opportunities for drug repurposing: Confirmatory screen for A673 cells (AID 1347110);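 note: cells exposed to compound for 48 h before the viability read; nearly all actives have a fitted effect of over 65% in size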
Summary of the method: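 Viability was read as ATP luminescence (CellTiter-Glo) after 48 h of compound exposure at 37 C in A673 cells seeded at 500-1,000/well. Titrations reached 46 uM final, with 11 points in the confirmatory screen. Concentration-response curves were fitted directly.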

[11] = qHTS of pediatric cancer cell lines to identify multiple opportunities for drug repurposing: Confirmatory screen for SK-N-MC cells (AID 1347111);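 note: cells exposed to compound for 48 h before the readout; nearly all actives have a fitted effect of over 70% in size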
Summary of the method: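 Seed 500-1,000 cells/well; rest 5 h at 37 degrees C. Pin-transfer compounds, 11-point titration. Incubate 48 h. Add CellTiter-Glo, 15 min RT, read luminescence.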

[12] = qHTS of pediatric cancer cell lines to identify multiple opportunities for drug repurposing: Confirmatory screen for BT-12 cells (AID 1347112); note: nearly all actives have a fitted effect of over 55% in size
Summary of the method: as §1

[13] = qHTS of pediatric cancer cell lines to identify multiple opportunities for drug repurposing: Confirmatory screen for LAN-5 cells (AID 1347113); note: nearly all actives have a fitted effect of over 65% in size
Summary of the method: as §1

[14] = qHTS of pediatric cancer cell lines to identify multiple opportunities for drug repurposing: Confirmatory screen for DAOY cells (AID 1347114); note: nearly all actives have a fitted effect of over 65% in size
Summary of the method: (§3)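 Viability measured as metabolically active cells via CellTiter-Glo luminescence following 48 hours of compound exposure, 11-point dilutions in confirmatory testing. 500-1,000 cells/well plated 5 hours before dosing; controls were DMSO and 2.3 µM bortezomib.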

[15] = qHTS of pediatric cancer cell lines to identify multiple opportunities for drug repurposing: Confirmatory screen for SJ-GBM2 cells (AID 1347116); note: nearly all actives have a fitted effect of over 60% in size
Summary of the method: as §3

[16] = qHTS of pediatric cancer cell lines to identify multiple opportunities for drug repurposing: Confirmatory screen for BT-37 cells (AID 1347117); note: nearly all actives have a fitted effect of over 55% in size
Summary of the method: as §1

[17] = qHTS of pediatric cancer cell lines to identify multiple opportunities for drug repurposing: Confirmatory screen for MG 63 (6-TG R) cells (AID 1347119); note: nearly all actives have a fitted effect of over 55% in size
Summary of the method: as §1

[18] = qHTS of pediatric cancer cell lines to identify multiple opportunities for drug repurposing: Confirmatory screen for control Hh wild type fibroblast cells (AID 1347121); note: nearly all actives have a fitted effect of over 70% in size
Summary of the method: as §1

[19] = qHTS of pediatric cancer cell lines to identify multiple opportunities for drug repurposing: Confirmatory screen for Rh41 cells (AID 1347123); note: nearly all actives have a fitted effect of over 60% in size
Summary of the method: as §1

[20] = qHTS of pediatric cancer cell lines to identify multiple opportunities for drug repurposing: Primary screen for LAN-5 cells (AID 1347100)
Summary of the method: as §1

Measured: Potency
Potency is the fitted concentration of half-maximal effect.

c1ccc2c(c1)Sc1ccccc1N2CC1CN2CCC1CC2 (stereo not drawn)
active: [1] 15.5 µM | [2] 23.7 µM | [3] 19.5 µM | [4] 15 µM | [5] 21.1 µM | [6] 23.7 µM

CCC(=O)O[C@H]1CC[C@H]2[C@@H]3CCC4=CC(=O)CC[C@]4(C)[C@H]3CC[C@]12C
inactive: [1] | [2] | [4] | [5] | [6] | [7] | [8]

CCO[C@H]1O[C@@H]2OC3(C)CC[C@H]4[C@H](C)CC[C@@H]([C@H]1C)[C@@]24OO3
inactive: [2] | [5] | [6] | [7]
active: [3] 13.8 µM

Cc1ccc([N+](=O)[O-])[c]2c1[O][Hg]2
active: [1] 2.76 µM | [2] 1.5 µM | [3] 0.55 µM | [4] 0.188 µM | [5] 1.33 µM | [7] 2.11 µM | [9] 0.737 µM | [10] 0.737 µM | [11] 233 nM | [12] 4.14 µM | [13] 2.93 µM | [14] 5.22 µM | [15] 4.14 µM | [16] 1.47 µM | [17] 5.22 µM | [18] 16.5 µM | [19] 0.233 µM

O=C(CCCN1CCC(n2c(=O)[nH]c3ccccc32)CC1)c1ccc(F)cc1
inactive: [20] | [2] | [4] | [5] | [6] | [7] | [8]

C[C@H]1C(=O)O[C@@H]2CCN3CC=C(COC(=O)[C@](C)(O)[C@]1(C)O)[C@H]23
inactive: [1] | [2] | [3] | [4] | [5] | [6] | [7] | [8]

Clc1ccc(C(OCCN2CCCCC2)c2ccccc2)cc1 (stereo not drawn)
inactive: [20] | [2] | [5] | [6] | [7]
active: [3] 19.5 µM

CC[C@]1(O)CC[C@H]2[C@@H]3CCC4=CCCC[C@@H]4[C@H]3CC[C@@]21C
inactive: [20] | [4] | [6] | [7]

CCc1cc(OC)c(C[C@H](C)N)cc1OC
inactive: [20] | [2] | [3] | [5] | [6] | [7]

COc1cc(CC(C)N)c(OC)cc1Br (stereo not drawn)
inactive: [2] | [7]
active: [5] 17.9 µM

CC[C@H]1C[C@H]2[C@@H]3CCC4=CC(=O)CC[C@@H]4[C@H]3CC[C@]2(C)[C@H]1O
inactive: [20] | [2] | [4] | [5] | [6]

OC(c1ccccc1)(c1ccccc1)C1CCNCC1
inactive: [20] | [1] | [4] | [5] | [6] | [7] | [8]

CC(=O)OC1(c2ccccc2)CCN(CCc2ccccc2)CC1
inactive: [5] | [6]
active: [3] 32.4 µM | [4] 62.3 µM | [8] 49.5 µM

CC(CC(C#N)(c1ccccc1)c1ccccc1)N(C)C (stereo not drawn)
active: [3] 28.2 µM | [4] 54.5 µM
inactive: [20] | [2] | [6] | [7]

Oc1ccc([C@H]2CNCc3c2ccc(O)c3O)cc1O
inactive: [1] | [3] | [4] | [6] | [7] | [8]

O=C(NC(=O)c1c(F)cccc1F)Nc1cc(Cl)c(OC(F)(F)C(F)C(F)(F)F)cc1Cl (stereo not drawn)
inactive: [2] | [4] | [5] | [6] | [7]

Cc1ncc2n1-c1ccc(Cl)cc1C(c1ccccc1F)=NC2
inactive: [1] | [2] | [4] | [6] | [7] | [8]

CC#C[C@]1(O)CC[C@H]2[C@@H]3C[C@H](C)C4=CC(=O)CC[C@]4(C)[C@H]3CC[C@@]21C
active: [3] 19.5 µM
inactive: [4] | [5] | [6] | [7] | [8]

O=C(CCl)c1ccc(Cl)cc1Cl
active: [20] 16.8 µM
inactive: [2] | [6] | [7]

Nc1ccc(N)cc1
inactive: [1] | [2] | [3] | [4] | [5] | [6] | [7]

CC[C@H]1C[C@@H]2C[C@H]3c4[nH]c5ccc(OC)cc5c4CCN(C2)[C@@H]13
inactive: [2] | [6] | [7]

CN1C(=O)CN=C(c2ccccc2)c2cc(Cl)ccc21
inactive: [20] | [1] | [4] | [5] | [6] | [7] | [8]

CN1[C@@H]2CC[C@H]1CC(OC(=O)c1cc(Cl)cc(Cl)c1)C2 (stereo partly drawn)
not listed: [3] | [4] | [8] | [14] | [16] | [19] | [20]
inactive: all other assays above

CN1C(=O)[C@@H](NC(=O)c2cc3ccccc3[nH]2)N=C(c2ccccc2)c2ccccc21
inactive: [1] | [2] | [3] | [5] | [6] | [7]

Clc1ccc(CO/N=C(\Cn2ccnc2)c2ccc(Cl)cc2Cl)c(Cl)c1
inactive: [6] | [7]
active: [20] 23.7 µM

COc1ccc2c3c1O[C@H]1[C@@H](O)C=C[C@H]4[C@@H](C2)N(C)CC[C@@]341
inactive: [6] | [7]
active: [20] 33.7 µM | [3] 44 µM | [4] 47.6 µM

C[C@]12Cc3nonc3C[C@@H]1CC[C@@H]1[C@@H]2CC[C@@]2(C)[C@H]1CC[C@]2(C)O
active: [3] 15.5 µM
inactive: [2] | [5] | [6] | [7]

NC1(c2ccccc2)CCCCC1
inactive: [20] | [2] | [5] | [6] | [7]

Clc1ccc(CSC(Cn2ccnc2)c2ccc(Cl)cc2Cl)cc1 (stereo not drawn)
inactive: [6]
active: [3] 27.6 µM | [4] 23.7 µM

Cc1nnc2n1-c1sc(CCc3ccc(CC(C)C)cc3)cc1C(c1ccccc1Cl)=NC2C (stereo not drawn)
active: [20] 23.7 µM | [1] 11 µM | [3] 21.9 µM
inactive: [6] | [7]

CC1COC2(c3ccccc3Cl)c3cc(Cl)ccc3NC(=O)CN12 (stereo not drawn)
active: [20] 6.68 µM
inactive: [2] | [4] | [5] | [6] | [7]

CCC(=O)C(CCN(C)C)(c1ccccc1)c1ccccc1
inactive: [20] | [4] | [5] | [6] | [7] | [8]

C=CCOC(Cn1ccnc1)c1ccc(Cl)cc1Cl (stereo not drawn)
inactive: [20] | [2] | [4] | [5] | [6] | [7] | [8]

COc1cc(C[C@@H](C)N)c(OC)cc1C
inactive: [20] | [2] | [4] | [5] | [6] | [7] | [8]

C=CC[C@]1(O)CC[C@H]2[C@@H]3CCC4=CC(=O)CCC4=C3C=C[C@@]21C
inactive: [20] | [2] | [4] | [5] | [6] | [7] | [8]

C[C@H](CN1CCOCC1)C(C(=O)N1CCCC1)(c1ccccc1)c1ccccc1
active: [3] 43.4 µM | [8] 46.9 µM
inactive: [6]

C[C@@H]1CC[C@H]2[C@@H](C)C(=O)O[C@@H]3O[C@@]4(C)CC[C@@H]1[C@]32OO4
inactive: [20] | [2] | [3] | [5] | [6] | [7] | [8]

N#Cc1nn(-c2c(Cl)cc(C(F)(F)F)cc2Cl)c(N)c1S(=O)C(F)(F)F (stereo not drawn)
active: [1] 12.3 µM | [3] 24.6 µM
inactive: [2] | [6] | [7]

C[C@@H]1C[C@@H]([C@H](O)CC2CC(=O)NC(=O)C2)C(=O)[C@@H](C)C1
inactive: [6] | [7] | [14] | [18]
active: [1] 777 nM and 611 nM | [3] 276 nM and 137 nM | [4] 473 nM and 235 nM | [8] 4.69 µM | [10] 1.65 µM | [11] 928 nM and 1.31 µM | [12] 2.93 µM | [13] 928 nM and 2.61 µM | [15] 2.33 µM | [16] 1.04 µM and 1.17 µM

— PubChem BioAssay (NCATS)
